Several values for one entry are separate records, joined by “and”; a condition that tells them apart may be missing. Equal values may be shown once. The whole screen tested about 5,500 compounds, of which about 2,000 (36%) were called active. About 18% were inconclusive and are not listed. Cut-off read from the data, not from the text of the source: active = normalized growth mostly below about 0.91 (no sharp cut-off); inconclusive = no clear call, values can overlap the other calls; inactive = mostly above about 0.92. This is one part of the list.
Test: chemical genetic growth profiling, strain panel (AID 1159580);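 note: tested at 20 µM; growth read once vehicle control cultures reached saturation at 30 °C; 1 = growth at the plate median or of vehicle wells; lower values mean less growth of the strain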
Settings: growth OD

Measured: normalized growth

Cn1c(=O)c2[nH]cnc2n(C)c1=O
inactive: S. cerevisiae deletion strains, locus YJR066W, strain TOR1, active compounds read low 0.959 | S. cerevisiae deletion strains, locus YKL009W, strain mrt4, active compounds read low 0.98 | S. cerevisiae deletion strains, locus YKL068W, active compounds read low 0.992 | S. cerevisiae deletion strains, locus YKL085W, strain MDH1 (second series), active compounds read low 0.982 | S. cerevisiae deletion strains, locus YKL085W, strain MDH1, active compounds read low 0.982 | S. cerevisiae deletion strains, locus YKL160W, strain elf1, active compounds read low 1.04 | S. cerevisiae deletion strains, locus YKL190W, strain CNB1, active compounds read low 0.996 | S. cerevisiae deletion strains, locus YKR001C, strain vps1, active compounds read low 0.971 | S. cerevisiae deletion strains, locus YKR026C, strain gcn3, active compounds read low 1.01 | S. cerevisiae deletion strains, locus YKR091W, strain srl3, active compounds read low 1.02 | S. cerevisiae deletion strains, locus YLL001W, strain dnm1, active compounds read low 1.01 | S. cerevisiae deletion strains, locus YLL026W, active compounds read low 1.02 | S. cerevisiae deletion strains, locus YLL041C, strain sdh2, active compounds read low 1.01 | S. cerevisiae deletion strains, locus YLR027C, strain aat2, active compounds read low 1.02 | S. cerevisiae deletion strains, locus YLR039C, strain RIC1, active compounds read low 0.982 | S. cerevisiae deletion strains, locus YLR058C, strain SHM2, active compounds read low 0.988 | S. cerevisiae deletion strains, locus YLR102C, strain apc9, active compounds read low 0.977 | S. cerevisiae deletion strains, locus YLR113W, strain HOG1, active compounds read low 0.99 | S. cerevisiae deletion strains, locus YLR221C, strain rsa3, active compounds read low 1.02 | S. cerevisiae deletion strains, locus YLR258W, strain gsy2, active compounds read low 1.02 | S. cerevisiae deletion strains, locus YLR262C, strain YPT6 (second series), active compounds read low 1 | S. cerevisiae deletion strains, locus YLR262C, strain YPT6, active compounds read low 0.993 | S. cerevisiae deletion strains, locus YLR268W, strain sec22, active compounds read low 0.941 | S. cerevisiae deletion strains, locus YLR320W, strain mms22, active compounds read low 1.01 | S. cerevisiae deletion strains, locus YLR330W, strain CHS5, active compounds read low 0.992 | S. cerevisiae deletion strains, locus YLR342W, strain FKS1 (second series), active compounds read low 0.99 | S. cerevisiae deletion strains, locus YLR342W, strain FKS1, active compounds read low 1.02 | S. cerevisiae deletion strains, locus YLR357W, strain rsc2, active compounds read low 1.01 | S. cerevisiae deletion strains, locus YLR370C, strain arc18, active compounds read low 1.03 | S. cerevisiae deletion strains, locus YLR371W, strain rom2, active compounds read low 0.968 | S. cerevisiae deletion strains, locus YLR384C, strain iki3, active compounds read low 1.01 | S. cerevisiae deletion strains, locus YLR418C, strain cdc73, active compounds read low 0.971 | S. cerevisiae deletion strains, locus YML016C, strain PPZ1, active compounds read low 0.989 | S. cerevisiae deletion strains, locus YML032C, strain rad52, active compounds read low 0.971 | S. cerevisiae deletion strains, locus YML120C, strain ndi1, active compounds read low 1.02 | S. cerevisiae deletion strains, locus YML124C, strain tub3, active compounds read low 0.969 | S. cerevisiae deletion strains, locus YMR058W, strain fet3, active compounds read low 1.02 | S. cerevisiae deletion strains, locus YMR078C, strain ctf18, active compounds read low 0.975 | S. cerevisiae deletion strains, locus YMR125W, strain sto1, active compounds read low 1.01 | S. cerevisiae deletion strains, locus YMR129W, active compounds read low 1.01 | S. cerevisiae deletion strains, locus YMR205C, strain PFK2, active compounds read low 1.04 | S. cerevisiae deletion strains, locus YMR223W, strain ubp8, active compounds read low 0.984 | S. cerevisiae deletion strains, locus YMR231W, strain pep5, active compounds read low 1.02 | S. cerevisiae deletion strains, locus YMR263W, strain SAP30, active compounds read low 0.996 | S. cerevisiae deletion strains, locus YMR307W, strain GAS1, active compounds read low 0.992 | S. cerevisiae deletion strains, locus YNL067W, strain RPL9B, active compounds read low 0.993 | S. cerevisiae deletion strains, locus YNL071W, strain lat1, active compounds read low 1.03 | S. cerevisiae deletion strains, locus YNL128W, strain TEP1, active compounds read low 0.985 | S. cerevisiae deletion strains, locus YNL153C, strain GIM3, active compounds read low 0.988 | S. cerevisiae deletion strains, locus YNL175C, strain NOP13, active compounds read low 0.995 | S. cerevisiae deletion strains, locus YNL183C, strain NPR1, active compounds read low 0.955 | S. cerevisiae deletion strains, locus YNL197C, strain WHI3, active compounds read low 1 | S. cerevisiae deletion strains, locus YNL209W, strain ssb2, active compounds read low 1.02 | S. cerevisiae deletion strains, locus YNL224C, strain SQS1, active compounds read low 0.99 | S. cerevisiae deletion strains, locus YNL233W, strain BNI4, active compounds read low 0.993 | S. cerevisiae deletion strains, locus YNL248C, strain rpa49, active compounds read low 1.05 | S. cerevisiae deletion strains, locus YNL250W, strain rad50, active compounds read low 0.979 | S. cerevisiae deletion strains, locus YNL271C, strain bni1, active compounds read low 0.967 | S. cerevisiae deletion strains, locus YNL298W, strain CLA4, active compounds read low 0.965 | S. cerevisiae deletion strains, locus YNL307C, strain MCK1, active compounds read low 0.971 | S. cerevisiae deletion strains, locus YNL322C, strain KRE1 (second series), active compounds read low 1.01 | S. cerevisiae deletion strains, locus YNR049C, strain mso1, active compounds read low 1.02 | S. cerevisiae deletion strains, locus YNR052C, strain pop2, active compounds read low 0.971 | S. cerevisiae deletion strains, locus YOL006C, strain TOP1, active compounds read low 1.01 | S. cerevisiae deletion strains, locus YOL012C, strain htz1 0.812 | S. cerevisiae deletion strains, locus YOL147C, strain pex11, active compounds read low 0.973 | S. cerevisiae deletion strains, locus YOR001W, strain rrp6, active compounds read low 0.994 | S. cerevisiae deletion strains, locus YOR061W, strain CKA2, active compounds read low 0.988 | S. cerevisiae deletion strains, locus YOR069W, strain VPS5, active compounds read low 0.982 | S. cerevisiae deletion strains, locus YOR070C, strain gyp1, active compounds read low 1.04 | S. cerevisiae deletion strains, locus YOR080W, strain dia2, active compounds read low 1 | S. cerevisiae deletion strains, locus YOR083W, strain WHI5 (second series), active compounds read low 1.01 | S. cerevisiae deletion strains, locus YOR083W, strain WHI5, active compounds read low 1.03 | S. cerevisiae deletion strains, locus YOR106W, strain vam3, active compounds read low 1.05 | S. cerevisiae deletion strains, locus YOR136W, strain idh2, active compounds read low 0.986 | S. cerevisiae deletion strains, locus YOR144C, strain elg1, active compounds read low 0.981 | S. cerevisiae deletion strains, locus YOR184W, strain ser1, active compounds read low 0.97 | S. cerevisiae deletion strains, locus YOR231W, strain MKK1, active compounds read low 0.979 | S. cerevisiae deletion strains, locus YOR265W, strain rbl2, active compounds read low 1.01 | S. cerevisiae deletion strains, locus YOR270C, strain vph1, active compounds read low 1.05 | S. cerevisiae deletion strains, locus YOR290C, strain snf2, active compounds read low 1.05 | S. cerevisiae deletion strains, locus YOR316C, strain cot1, active compounds read low 0.969 | S. cerevisiae deletion strains, locus YPL051W, strain arl3, active compounds read low 1.04 | S. cerevisiae deletion strains, locus YPL078C, strain atp4, active compounds read low 1.04 | S. cerevisiae deletion strains, locus YPL106C, strain sse1, active compounds read low 1.05 | S. cerevisiae deletion strains, locus YPL240C, strain hsp82, active compounds read low 1.02 | S. cerevisiae deletion strains, locus YPL241C, strain CIN2, active compounds read low 0.992 and 1 | S. cerevisiae deletion strains, locus YPL256C, strain CLN2, active compounds read low 0.97 | S. cerevisiae deletion strains, locus YPR119W, strain clb2, active compounds read low 0.986 | S. cerevisiae deletion strains, locus YPR141C, strain kar3, active compounds read low 0.961 | S. cerevisiae deletion strains, locus YPR163C, strain tif3, active compounds read low 0.965 | S. cerevisiae deletion strains, locus YPR167C, strain met16, active compounds read low 0.977 | S. cerevisiae deletion strains, strain wtn01, active compounds read low 0.953 | S. cerevisiae strains, strain wild type, active compounds read low 1

Source: PubChem BioAssay AID1159580 (chemical genetic matrix, 2015)
